Compound activity from PubChem BioAssay.
Most compounds without a hit are left out; they make up all but 3.9% or so of the library.
PLK1 PBD inh = blocks phosphopeptide binding to human PLK1 polo-box domain; P53350; Plk1 PBD binding of FITC phosphopeptide, fluorescence polarization; Potency, µM, inactives show max response, negative = inhibition, actives largely listed as inhibitors; 2.8% of 360,000 active; note: series mostly up to about 57 µM; % is set by controls: 0 for no effect and ±100 for the full control effect; nearly all actives have a fitted effect of over 65% in size
Target sequence (P53350 whole entry, looked up, the tested form may be a part): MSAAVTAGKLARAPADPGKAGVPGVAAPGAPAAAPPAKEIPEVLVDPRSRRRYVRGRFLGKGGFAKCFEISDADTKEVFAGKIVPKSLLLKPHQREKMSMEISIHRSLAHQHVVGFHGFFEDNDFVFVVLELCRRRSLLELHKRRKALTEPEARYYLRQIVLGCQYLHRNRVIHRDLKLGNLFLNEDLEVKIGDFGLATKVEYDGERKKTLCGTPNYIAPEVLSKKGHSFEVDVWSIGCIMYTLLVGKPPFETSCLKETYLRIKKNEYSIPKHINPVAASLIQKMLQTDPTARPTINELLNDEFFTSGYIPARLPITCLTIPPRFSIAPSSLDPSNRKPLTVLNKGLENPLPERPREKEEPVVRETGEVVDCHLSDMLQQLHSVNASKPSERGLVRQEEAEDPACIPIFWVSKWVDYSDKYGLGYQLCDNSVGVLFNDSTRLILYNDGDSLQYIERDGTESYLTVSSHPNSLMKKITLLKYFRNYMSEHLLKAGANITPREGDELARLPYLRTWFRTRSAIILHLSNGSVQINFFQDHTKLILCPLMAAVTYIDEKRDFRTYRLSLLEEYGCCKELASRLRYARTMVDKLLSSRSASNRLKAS
BRCA1 expr act = BRCA1 expression activation; MCF7-BRCA1-FFLuc reporter, luminescence, 48 h; response scale: scaled: vehicle 0%, 10 µM genistein 100%; Potency, µM (doses to about 46.1 µM), for the others: at the top dose activation, actives largely listed as activators; 1.1% of 380,000 active; AID 624202; note: nearly all actives have a fitted effect of over 80% in size
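MCF7-BRCA1-FFLuc cells, 2000/well in phenol-red-free MEM, attached 2 h then treated 48 h at 37 C. Luciferase luminescence read 15 min after reagent; normalized to genistein maximum activation (10microM) and DMSO, concentration-response fitted.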
VDR inh = inhibitors of human vitamin D receptor | P11473 | Potency, µM, inactives show max response, negative = inhibition, usual class: inhibitors | VDR-SRC2-3 peptide fluorescence polarization, 2 h | 0.93% of 400,000 active; note: % is set by controls: 0 for no effect and ±100 for the full control effect
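Compounds are added to VDR with labelled SRC2-3 coactivator peptide and held 2 h at room temperature. Inhibition of the VDR–peptide interaction is then read as a change in fluorescence polarization.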
Tb PFK inh = inhibitors of T. brucei phosphofructokinase | T. brucei PFK, ADP-Glo luminescence | O15648 | 0.17% of 330,000 active | Potency, µM (titrated, usually from 57.5 µM), for the others: at the top dose activity, negative = inhibition, hits mostly inhibitors;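 note: 0% = uninhibited 1x PFK enzyme wells and -100% = no-enzyme wells; nearly all actives have a fitted effect of over 60% in size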
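PFK 1.25 nM, F6P 0.5 mM, ATP 0.1 mM, 0.1 M TEA pH 8.0, 5 mM MgCl2, 0.01% Tween20, 0.1% BSA; 45 min RT. ADP-Glo readout. qHTS titration up to 57 uM; curves fitted, compounds curve-classed.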
Numbers without * were called inactive; u = inconclusive; x = not tested or not shown; ! = not active in a repeat. Calls come from the whole dose curve; as a rule, active = well fitted curve in the direction sought with a large enough effect; inconclusive = small, poorly fitted or top-dose-only effect, or another doubt; inactive = no such curve, though single readings can be large; an effect the other way counts as inactive or inconclusive. Potency is the fitted concentration of half-maximal effect.

SMILES	PLK1 PBD inh	BRCA1 expr act	VDR inh	Tb PFK inh
CCCCC(=O)NC(c1ccc(Cl)cc1Cl)c1ccc2cccnc2c1O (stereo not given)	3.36µM*	-91.3%	u	0.7%
O=C(CN1CCN(CC(=O)Nc2ccccc2F)CC1)Nc1ccc(Cl)c(C(F)(F)F)c1	x	x	6.4%	x
CC(=O)c1cccc(NC(=O)N2CCc3ccccc3C2)c1	-7.7%	8.91µM*	6.2%	-2.0%
O=C(Nc1ccc(O)cc1)c1ccc(NC(=O)C2CCCO2)cc1 (stereo not given)	-7.7%	14.9%	-7.5%	1.9%
COc1ccc(NC(=O)CSc2nnc(-c3ccco3)c(-c3ccco3)n2)cc1OC	u	-21.7%	2.8%	-16.1%
Cc1[nH][nH]c(=O)c1C(c1ccc(-c2ccccc2C(=O)O)o1)c1c(C)[nH][nH]c1=O	u	-11.1%	-9.1%	u
Cc1sc(NC(=O)C2CCCCC2C(=O)O)c(C(N)=O)c1-c1ccc(C(C)(C)C)cc1 (stereo not given)	21.2µM*	12.3%	u	-6.8%
CCc1nnc(NS(=O)(=O)c2ccc(NC(=S)NC(=O)/C=C/c3ccc([N+](=O)[O-])cc3)cc2)s1	-11.4%	5.0%	6.1%	0.2%
COc1ccc2[nH]c3c(c2c1)CCN1C(=O)C(CC(=O)NCc2ccc(OC)c(OC)c2)C[C@H](C(=O)N2CCOCC2)[C@@]31C (stereo not given in full)	26.7µM*	1.9%	-16.6%	-3.2%
COc1ccc2c(c1)O[C@@H](c1ccc3c(c1)OCO3)[C@H](O)C2=O	x	x	0.6%	x
O=C(NCCc1ccccc1F)C1CCC(=O)N(Cc2ccccc2F)C1 (stereo not given)	26.7µM*	-4.3%	-17.0%	25.4%
COc1ccc(-c2nc3ccc(NC(=O)CO)cc3c(=O)n2Cc2cccc(Cl)c2)cc1COc1ccc(NC(C)=O)cc1	x	-48.4%	-14.6%	x
c1ccc(CCCCc2ccncc2)cc1	5.4%	12.3%	14.6%	x
Cc1cccc(-n2c(N)cc(=O)nc2SCC(=O)Nc2ccc(F)cc2)c1C	x	x	6.3%	x
CCc1ccccc1NC(=O)c1ccc2c(O)c(S(=O)(=O)c3ccc(OC)cc3)c(=O)[nH]c2c1	3.36µM*	0.0%	u	-2.0%
O/N=C(/C[n+]1csc2ccccc21)c1ccccc1	x	0.9%	x	x
Clc1ccccc1OCc1nc(-c2ccncc2)no1	6.7µM*	5.01µM*	-6.0%	-10.2%
Cc1ccc(C(=O)Nc2nc(=O)n(C(=O)c3ccccc3C)s2)cc1	u	70.2%	22.4µM*	-3.0%
CSc1ncnc2c1ncn2CCCNCc1ccc(C)o1	-13.4%	8.3%	x	x
CC1CCN(C(=O)COC(=O)c2ccc3c(c2)OCO3)CC1	6.1%	2.51µM*	-10.5%	-2.7%
Brc1ccccc1-c1nnc(CSc2nncn2-c2ccccc2)o1	26.7µM*	37.2%	-17.9%	1.8%
CCOC(=O)C1(CCCc2ccccc2)CCN(C(=O)CN2CCOC2=O)CC1	-8.0%	-4.6%	-11.0%	-2.3%
CCOc1ccc(S(=O)(=O)NCCC(=O)N2CCN(c3ccc(OC)cc3)CC2)cc1	21.2µM*	-21.1%	-6.5%	2.2%
c1ccc(N2CCN(c3nc(-c4ccccn4)nc4ccccc34)CC2)cc1	10.6µM*	-72.4%	-5.3%	0.0%
CCCC/C=C/[C@H](c1ccccc1)[C@H](CO)Cc1ccc2ccccc2c1	x	x	-13.8%	x
SMILES	PLK1 PBD inh	BRCA1 expr act	VDR inh	Tb PFK inh
O=C(Cc1c(O)c2ccccc2oc1=O)c1ccc(C(F)(F)F)cc1	-18.0%	-9.4%	-27.5%	3.1%
CCC1(C)Cc2c(sc(NC(=S)NC(=O)c3ccccc3)c2C#N)CO1 (stereo not given)	13.4µM*	76.9%	-16.3%	0.0%
Cc1ccc2c(c1)c1c(c(=O)n(Cc3ccccc3)c(=O)n1CC(=O)Nc1ccccc1C)n2C	x	20.6%	13.2%	x
CC(C)N(CC#CCC(O)(c1ccccc1)c1ccccc1)CCO	-6.4%	0.0%	21.2%	-0.9%
CC1=NN(c2ccccc2)C(=O)/C1=C/C=C/c1ccccc1	u	-47.8%	u	-5.2%
O=C(NCCSc1c[nH]c2ccccc12)c1ccc(Cl)cc1	x	x	-9.7%	x
CN(C)S(=O)(=O)c1ccc2c(c1)C(=O)c1cc(S(=O)(=O)N(C)C)ccc1CC2	x	0.0%	14.7%	-3.0%
CN(C)CCCNc1nc2cc(-c3cnn(C)c3)sc2c(=O)n1C	3.7%	12.8%	x	x
CCOc1ccc(C(=O)Nc2ccc(Cl)cn2)cc1Cl	-7.5%	6.31µM*	7.5%	0.7%
S=c1[nH]c(-c2ccccc2)cs1	21.2µM*	-0.9%	u	-13.8%
O=C(O)c1ccccc1NS(=O)(=O)c1ccc2ccccc2c1	-24.5%	12.6µM*	-6.6%	9.6%
O=C1OC(c2ccccc2)=C/C1=C\N1CCOCC1	-10.8%	u	87.4%	-26.8%
Cc1ccc2nc(N3C(=O)C(O)=C(C(=O)c4ccco4)C3c3ccc(C)o3)sc2c1 (stereo not given)	13.4µM*	17.5%	-29.2%	0.2%
CCOC(=O)c1cccc(NC(=O)c2ccc3nc(CCc4ccccc4)oc3c2)c1	x	x	-3.0%	x
COc1ccc(C(=O)CN2CCN(CCN3C(=O)c4cccc5cccc(c45)C3=O)CC2)cc1	18.9µM*	4.5%	u	x
COc1ccccc1NC(=O)CN1C(=O)COc2ccc(S(=O)(=O)N3CCCCCC3)cc21	29.9µM*	-3.4%	-16.8%	2.4%
CSCC[C@H](NC(=O)[C@H](CCCNC(=N)N)NC(=O)[C@H](Cc1ccc(O)cc1)NC(=O)[C@@H]1CCCN1C(=O)CNC(=O)[C@H](CCC(=O)O)NC(=O)[C@H](CC(=O)O)NC(=O)[C@H](CCCCN)NC(=O)[C@H](CCCCN)NC(=O)[C@H](CCC(=O)O)NC(=O)[C@H](C)N)C(=O)N[C@@H](CCC(=O)O)C(=O)N[C@@H](Cc1cnc[nH]1)C(=O)N[C@@H](Cc1ccccc1)C(=O)N[C@@H](CCCNC(=N)N)C(=O)N[C@@H](Cc1c[nH]c2ccccc12)C(=O)NCC(=O)N[C@@H](CO)C(=O)N1CCC[C@H]1C(=O)N1CCC[C@H]1C(=O)N[C@@H](CCCCN)C(=O)N[C@@H](CC(=O)O)C(=O)O	x	x	-2.3%	x
COc1cccc(C(=O)NCCSCc2c(F)cccc2Cl)c1	21.2µM*	79.1%	u	2.6%
COC(=O)c1c(NC(C)=O)sc(C(=O)Nc2ccccc2F)c1C	23.8µM*	u	-12.1%	-13.5%
C=C1CCC2[C@](C)(CO)[C@H](O)CC[C@@]2(C)[C@@H]1C/C=C1/C(=O)OC[C@H]1O (stereo not given in full)	x	x	-2.0%	x
Cc1ccc(C(=O)Nc2cnc3ccccc3c2)cc1	-5.5%	-84.5%	-4.2%	-6.3%
Cc1c(C(=O)OCC(=O)N2CCCC(C)C2)oc2ccccc12 (stereo not given)	9.9%	10µM*	-7.5%	-7.9%
COC(=O)NNC(=O)c1ccc(Cl)cc1Cl	0.7%	2.8%	-8.4%	-0.8%
Cc1ccc(S(=O)(=O)c2cc(Nc3ccccc3)ccc2O)cc1	-29.7%	7.1%	-10.1%	4.9%
CCNc1nc2c(c(=O)n(C)c(=O)n2C)n1CCCc1ccccc1	3.36µM*	-45.1%	u	-1.3%
SMILES	PLK1 PBD inh	BRCA1 expr act	VDR inh	Tb PFK inh
Cc1cccc(CC(=O)NCC(=O)NCc2cc(=O)n(C)c(=O)n2C)c1	2.99µM*	11.6%	u	-2.4%
COc1ccc(C(=O)NCCc2c[nH]c3ccccc23)cc1	-9.3%	5.62µM*	5.2%	-0.2%
COc1ccc(CCn2nc(C)c([N+](=O)[O-])c2C)cc1	0.4%	8.91µM*	1.1%	0.4%
COc1ccc(/C=C2/SC(=S)N(NS(=O)(=O)c3ccc(C)cc3)C2=O)cc1	23.8µM*	-37.9%	-7.8%	5.4%
O=c1nc(SCc2c(F)cccc2Cl)nc(-c2ccccc2)[nH]1	26.7µM*	-1.6%	-3.7%	-7.4%
COC(=O)CSC1=C(C#N)C(=O)NC(c2ccccc2)S1 (stereo not given)	u	10.8%	3.2%	u
C/C(=N\Nc1cc(N2CCOCC2)ncn1)c1ccc(O)cc1	3.0%	8.6%	8.1%	5.3%
